The text below walks through data of PubChem BioAssay (Tox21).

Inconclusive results are not listed. A number with no mark means an inactive call. Activity calls are given as the source filed them. Calls follow the shape of the full dose curve.
% is scaled to controls: 0 for no effect and ±100 for the full control effect.

A short description of the test: qHTS assay to identify small molecule agonists of the endoplasmic reticulum stress response signaling pathway - cell viability counter screen (AID 1159517). Also: nearly all actives have a fitted effect of over 50% in size. Conditions: ESRE-bla HeLa viability, CellTiter-Glo luminescence, 5 h; series mostly up to 61 µM. The source says:
U.S. Tox21 Program National Center for Advancing Translational Sciences [NCATS] NIH Chemical Genomics Center [NCGC] U.S. Environmental Protection Agency [EPA] National Institutes of Environmental Health Sciences [NIEHS] National Toxicology Program [NTP] U.S. Food and Drug Administration [FDA] Tox21 Assay Overview: Endoplasmic Reticulum (ER) plays an important role in cellular signaling, protein folding/maturation, stress response, lipid biosynthesis, calcium storage and release etc. Under stress conditions, proteins in ER misfold or unfold, and leading to the expression of ER stress responsive genes. ER stress has been associated with a variety of pathophysiological conditions such as cancer, inflammation, neurodegenerative diseases, diabetes, ischemic heart disease etc. To identify the compounds that induce ER stress response, an ER stress reporter cell line, CellSensor ESRE-bla HeLa (Life Technologies, Carlsbad, CA) containing a beta-lactamase reporter gene under control of the Endoplasmic reticulum Stress Response Element (ESRE) was used to screen Tox21 10K compound library. The cytotoxicity of the Tox21 compound library against the ESRE-bla HeLa cell line was tested in parallel by measuring cell viability using the CellTiter-Glo assay in the same wells.
Tox21 Assay Protocol Summary: ESRE-bla HeLa cells were dispensed at 1,500 cells/6 uL of assay medium per well into black wall/clear-bottom 1536-well plates using a Multidrop Combi (ThermoFisher Scientific, Waltham, MA) dispenser. After the assay plates were incubated at 37 C and 5% CO2 for an overnight, 23 nL of compounds dissolved in DMSO, positive controls or DMSO only was transferred to the assay plate by a Pintool station (Kalypsys, San Diego, CA). The assay plates were incubated at 37 C and 5% CO2 for 5 hr. One uL of LiveBLAzer B/G FRET substrate (Life Technologies) was added using a FRD (Flying Reagent Dispenser, Aurora Discovery, San Diego, CA) and the plates were incubated at room temperature for 2 hr. Fluorescence intensity (405 nm excitation, 460 nm and 530 nm emissions) was measured using an Envision plate reader (PerkinElmer, Shelton, CT). For cytotoxicity, 4 ul/well of CellTiter-Glo reagent was added into the assay plates using an FRD. After 30 min incubation at room temperature, the luminescence intensity was measured using a ViewLux plate reader (PerkinElmer).
Consider `NC(CCC(=O)O)C(=O)O` (stereo not given), for which the compound was called inactive. As for `CCCCN1C=CN(C)C1`, the result was inactive. Regarding `CCCCCC(C)N` (stereo not given), the outcome was inactive. Consider `CC(C)CC(C)(N)C#N` (stereo not given), for which the result was inactive. Same read-out and setting: next, `COCCOCC(OC)OC`: “inactive”; `CC[C@H]1OC(=O)[C@H](C)[C@@H](O[C@H]2C[C@@](C)(OC)[C@@H](O)[C@H](C)O2)[C@H](C)[C@@H](O[C@@H]2O[C@H](C)C[C@H](N(C)C)[C@H]2O)[C@](C)(OC)C[C@@H](C)C(=O)[C@H](C)[C@@H](O)[C@]1(C)O`: “inactive”. Same read-out and setting: next, `COc1cc(C(=O)NCc2ccc(OCCN(C)C)cc2)cc(OC)c1OC`: “inactive”; `N[C@@H](CCC(=O)O)C(=O)O`: “inactive”. Turning to `COc1cc2c(cc1OC)-c1cc3ccc(OC)c(OC)c3c[n+]1CC2`, the compound was called inactive. Turning to `CC(=O)N[C@H]1[C@H]([C@H](O)[C@H](O)CO)OC(C(=O)O)=C[C@@H]1N=C(N)N`, the call was inactive. With `CC(=O)C1CCCCC1=O` (stereo not given), the compound was called inactive. On the same count and under the same terms, then `OCCc1ccccn1`, with “inactive”.

Turning to `CN1C(C)(C)CC(O)CC1(C)C`, the outcome was inactive. Regarding `O=C(O)CNC(=O)c1ccc(CO)o1`, the call was inactive.

For the compound `NO`, the call was inactive. Regarding `CCCCCCCCCC[N+](C)(C)[O-]`, the outcome was inactive. In the case of `O=C(O)CCCC[P+](c1ccccc1)(c1ccccc1)c1ccccc1`, the result was inactive. As for `CCN(CC#N)c1cccc(C)c1`, the call was inactive. With `CC(=O)c1ccccc1[N+](=O)[O-]`, the compound was called inactive. For `O=S(=O)(O)c1cccc2ccccc12`, the result was inactive. Regarding `CCOc1ccc2nc(S(N)(=O)=O)sc2c1`, the outcome was inactive. Take `Cc1ncc([C@@H](CCCCCCc2ccc3c(n2)NCCC3)CC(=O)O)cn1`: the compound was called inactive.

Take `Cc1cc(C)c(N=Nc2c(O)c(S(=O)(=O)O)cc3cc(S(=O)(=O)O)ccc23)cc1C`: the activity change, negative = cytotoxicity is 9.59% [at 6.95 µM]. Turning to `COc1c(N2CCNC(C)C2)c(F)cc2c(=O)c(C(=O)O)cn(C3CC3)c12` (stereo not given), the outcome was inactive.

For `CCCCCCCCCCCCCCC(=O)O`, the compound was classed as inactive. Turning to `CC(C)C(=O)OC(=O)C(C)C`, the outcome was inactive. Take `O=C(O)CCSCCC(=O)O`: the result was inactive.

In the case of `CC(C)C[C@@H](N)C(=O)O`, the compound was classed as inactive. In the case of `CC(C)NNC(=O)c1ccncc1`, the outcome was inactive. On the same count and under the same terms, then `CC(C)CCCO`, with “inactive”.

Turning to `C=CC(=O)OCCCl`, the compound was called inactive. As for `CCCCCCCCCCCCCCCCCCO`, the compound was classed as inactive. Regarding `CCOc1c(N2CCOCC2)cnn(C)c1=O`, the compound was called inactive. Still for that read-out and setting: next, `CC(N)C12CC3CC(CC(C3)C1)C2` (stereo not given): “inactive”. Consider `C=COCC1CCC(COC=C)CC1` (stereo not given), for which the call was inactive. For the compound `c1ccc2sc(SN3CCOCC3)nc2c1`, the compound was called inactive. `c1ccc(Cc2ccccc2)cc1`: the compound was called inactive.

On to `C[C@@H]1C[C@H]2[C@@H]3C[C@H](F)C4=CC(=O)C(Cl)=C[C@]4(C)[C@@]3(F)[C@@H](O)C[C@]2(C)[C@@]1(O)C(=O)CO`, for which the call was inactive. As for `CCOC(=O)OC(C)OC1=C(C(=O)Nc2ccccn2)N(C)S(=O)(=O)c2ccccc21` (stereo not given), the result was inactive. Turning to `CC(C)C1CCC(O)CC1` (stereo not given), the outcome was inactive.
